# High-throughput results: PubChem, National Center for Advancing Translational Sciences (NCATS)
# Sampled rows, rich in hits. Any-hit rate of the full collection: about 12%.
# Sm TGR inh: inhibitors of Schistosoma mansoni thioredoxin glutathione reductase; purified TGR, DTNB reduction, TNB absorbance 405 nm; Potency, µM (doses to about 114 µM), most hits filed as inhibitors; actives 3% (n = 360,000); further: nearly all actives have a fitted effect of over 60% in size
#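 TGR 20 nM + NADPH 100 uM (dispensed conc.), cpd preinc 15 min RT; start with NADPH (500 uM addition) then DTNB (15 mM addition). Kinetic TNB absorbance, 405 nm filter. Four-parameter Hill fit across titration.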
# Pf growth 96h: P. falciparum growth inhibition at 96 hour, primary screen for plastid delayed-death inhibitors. P. falciparum luciferase reporter growth, 96 h. actives 6.9% (n = 320,000). Potency, µM (highest dose often 28.7 µM), most hits filed as inhibitors
#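 Plates of compound plus infected erythrocytes (2% hematocrit, 0.05% parasitemia final) incubate 96 hours, 37 C, 5% CO2. Detection reagent added; reduced luminescence from the parasites' luciferase reporter flags inhibition.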
# Pf growth 48h: inhibits P. falciparum growth in the first generation, 48 h | actives 5.9% (n = 310,000) | Potency, µM (series often up to 28.7 µM), actives largely listed as inhibitors | P. falciparum luciferase growth in erythrocytes, 48 h
#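 Firefly luciferase activity from engineered P. falciparum reports growth; inhibitors lower the luminescent signal. Cultures contained 2% hematocrit erythrocytes at 0.1% final parasitemia.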
# SARS PLP yeast: blocks SARS-CoV papain-like protease in a yeast assay. Potency, µM (doses to about 32.9 µM), hits mostly activators. S. cerevisiae expressing SARS-CoV PLpro, growth rescue. actives 0.19% (n = 330,000); calls by dose curve; further: nearly all actives have a fitted effect of over 55% in size
# AmpC inh no detg: AmpC beta-lactamase inhibition without detergent; AmpC nitrocefin hydrolysis, absorbance 480 nm, 0.0001% Triton; Potency, µM (highest dose often 57.1 µM), hits mostly inhibitors; actives 0.52% (n = 330,000); AID 485341; further: nearly all actives have a fitted effect of over 20% in size
# Target sequence (P00811 whole entry, looked up): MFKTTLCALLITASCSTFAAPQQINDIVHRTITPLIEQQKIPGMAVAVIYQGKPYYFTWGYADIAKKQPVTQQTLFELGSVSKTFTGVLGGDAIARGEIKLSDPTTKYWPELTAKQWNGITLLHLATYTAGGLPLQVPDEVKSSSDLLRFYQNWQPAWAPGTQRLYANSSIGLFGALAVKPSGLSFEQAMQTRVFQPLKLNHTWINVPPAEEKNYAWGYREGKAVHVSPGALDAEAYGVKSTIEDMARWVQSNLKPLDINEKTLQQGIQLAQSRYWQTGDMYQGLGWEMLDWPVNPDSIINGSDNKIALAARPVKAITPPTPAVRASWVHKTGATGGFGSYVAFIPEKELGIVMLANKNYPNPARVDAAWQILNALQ
#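 20 mM phosphate pH 7.0 + 0.01% (detergent screen) or 0.0001% Triton X-100; 5.3 nM AmpC reagent; cpd preinc 15 min RT; nitrocefin (800 uM stock) to start; A480 q20 s × 4 min; Activity was normalised to no-enzyme and no-compound control wells.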
# AmpC inh detg: blocks E. coli AmpC beta-lactamase in detergent assay; P00811; AmpC hydrolysis of nitrocefin, absorbance 480 nm, 0.01% Triton; Potency, µM (highest dose often 114 µM), actives largely listed as inhibitors; actives 0.041% (n = 370,000); AID 485294; further: nearly all actives have a fitted effect of over 25% in size
#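 20 mM phosphate pH 7.0 + 0.01% (detergent screen) or 0.0001% Triton X-100; 5.3 nM AmpC reagent; cpd preinc 15 min RT; nitrocefin (800 uM stock) to start; A480 q20 s × 4 min; Activity was normalised to no-enzyme and no-compound control wells.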
# Numbers stand for hits; 0 = inactive; ? = inconclusive; - = no result shown; [ ] = remark or other dose. Unless noted, the call rests on the fitted dose curve; in most records, active means well fitted curve in the direction sought with a large enough effect; inconclusive means small, poorly fitted or top-dose-only effect, or another doubt; inactive means no such curve, though single readings can be large; an effect the other way counts as inactive or inconclusive.
SMILES,Sm TGR inh,Pf growth 96h,Pf growth 48h,SARS PLP yeast,AmpC inh no detg,AmpC inh detg
CC1CCN(Cc2ccc(NC(=O)C3CCN(c4nnc(-n5cccc5)s4)CC3)cc2)CC1,0,0,7.4µM,0,?,?
Cc1ccc(Cl)cc1N1CCN(C(=O)c2ccc(CN3CCOCC3)cc2)CC1,0,0,?,0,0,0
CCCCOC(=O)c1ccc(NC(=O)c2cc(-c3cccs3)on2)cc1,0,-,-,-,-,0
Oc1ccccc1/C=N/Nc1ccnc(SCc2ccccc2)n1,0,1.9µM,10µM,0,0,0
Cc1cccc(C)c1Nc1nnc(SCC(=O)NCc2ccco2)s1,0,0.83µM,?,0,0,?
O=C(NN1C(=O)C2C3C=CC(O3)C2C1=O)c1cccc(O)c1 (stereo not drawn),20µM,?,0,0,0,0
Cc1cc(C)c(NC(=O)c2ccccc2CCc2ccccc2)c(C)c1,0,?,?,0,0,0
CC(=O)Nc1ccc(SCc2ncc(-c3ccccc3)o2)cc1,0,0,0,0,0,0
Cc1ccc(-c2nn(-c3ccc(F)cc3)cc2C(=O)NCC2CCCO2)cc1 (stereo not drawn),50µM,?,0,0,0,0
O=S(=O)(Nc1nc2ccccc2nc1NCC1CCCO1)c1cccc(Cl)c1 (stereo not drawn),0,0,0,0,0,0
COc1cc(NC(=O)c2cc(-c3cccc(OC)c3)n[nH]2)cc(OC)c1,0,-,-,-,-,0
COc1cc(OC)cc(C(=O)N[C@H](C(=O)Nc2ccccc2N2CCOCC2)C(C)C)c1,0,8.28µM,-,0,0,0
Cc1ccc(CNC(=O)CCc2nnc3n(C)c(=O)c4sccc4n23)cc1,0,-,-,-,-,0
CCn1ccnc1CN1CCCC(C(=O)c2ccc(SC)cc2)C1 (stereo not drawn),0,0,?,0,0,0
CCOc1ccc(NC(=S)NCC(c2cccnc2)N2CCOCC2)cc1 (stereo not drawn),0,?,0,0,0,0
Cc1csc2nc(COC(=O)CNC(=O)c3ccc(F)cc3)cc(=O)n12,0,-,-,-,-,0
Cn1c(=O)c2nc3ccccc3nc2n(C)c1=O,0,?,0,0,0,0
CCOc1cc(CNc2cccc3ccccc23)cc(Br)c1OCC(=O)NC(C)(C)C,0,9.28µM,-,0,0,?
COc1cc(COc2ccc3c(C)c(Cc4ccccc4)c(=O)oc3c2)cc(OC)c1OC,0,?,8.3µM,0,0,0
CCc1ccc(/C=C2\SC(=S)N(CCCC(=O)Nc3ccccc3C(=O)O)C2=O)cc1,0,16.5µM,0,0,0,0
COc1cc(CCC(=O)NCc2ccc3c(c2)CCN3C(=O)c2cccc(C)c2)cc(OC)c1OC,0,-,-,-,-,0
Cn1c(C(=O)N2CCC(C(=O)N3CCN(Cc4ccc5c(c4)OCO5)CC3)CC2)cc2sccc21,0,10µM,?,0,0,?
O=C(CSc1nccn1-c1ccc(F)cc1)Nc1nc2ccccc2s1,0,-,-,-,-,0
Cc1ccccc1CCNC(=O)c1cc(C2CC2)nc2c1cnn2C(C)C,0,13.1µM,11.7µM,0,0,?
CCc1cccc2c(C(=O)CSc3nncn3-c3ccccc3OC)c[nH]c12,0,0,?,13µM,0,?
SMILES,Sm TGR inh,Pf growth 96h,Pf growth 48h,SARS PLP yeast,AmpC inh no detg,AmpC inh detg
Cc1ccccc1-c1nc(CN2CCC(C(=O)NC(C)C)CC2)c(C)o1,0,-,-,-,-,0
CC(Sc1nnc(-c2ccccc2)c(-c2ccccc2)n1)C(=O)NCC1CCCO1 (stereo not drawn),-,-,-,0,0,-
CC(=O)C1=C(c2ccccc2)NC(=O)NC1c1ccc(O)c(O)c1 (stereo not drawn),16µM,0,0,0,0,0
Cc1ccc(C)n1-c1ccc(C(=O)NCC2CCCO2)cc1 (stereo not drawn),40µM,10µM,0,0,0,0
CN1CCc2nc(SCC(=O)Nc3ccc(OC(F)(F)F)cc3)c(C#N)c(-c3cccs3)c2C1,35µM,0,0,0,0,0
CNc1ccc(/C=C/C(=O)c2cccc3ccccc23)cc1[N+](=O)[O-],0,?,?,0,28.2µM,0
COc1cc(NC(=O)COC(=O)/C=C/c2ccc(Cl)cc2Cl)cc(OC)c1,0,0,0,0,0,0
Cc1ccccc1C(=NC(=O)c1ccccc1)c1ccccc1,0,6.6µM,8.3µM,0,0,0
Cc1nc(C)c(-c2ccc(SCc3cccc(F)c3)nn2)s1,0,0,0,0,0,0
CCC(Sc1nc2ccncc2[nH]1)C(=O)Nc1ccc(F)cc1 (stereo not drawn),0,-,-,-,-,0
Cc1ccc(S(=O)(=O)Nc2nc(C)c(NC(=O)Nc3ccc(Cl)cc3Cl)s2)cc1,?,0,0,0,0,0
O=C(NCC1CCCO1)c1ccc([N+](=O)[O-])s1 (stereo not drawn),0,?,?,0,0,?
Cn1c(=O)c2c(nc(SCC(=O)NCc3ccc4c(c3)OCO4)n2Cc2ccc(F)cc2)n(C)c1=O,0,10µM,13µM,0,0,0
COc1ccc(-c2c(C)nn3c(N4CCC5(CC4)OCCO5)cc(C)nc23)cc1OC,0,0,12µM,0,0,0
Cc1ccc(C(=O)Nc2cccnc2)cc1Cl,0,10µM,0,0,0,0
Cc1cccc(C)c1OCC(=O)Nc1ccc2c(c1)OCCO2,0,11.7µM,0,0,0,0
Cc1cc(N2C(=O)C3CCCN3C2c2cccc(Cl)c2)no1 (stereo not drawn),0,4.7µM,0,0,0,0
C=CCOC(=O)/C(=C/c1ccco1)NC(=O)/C=C/c1ccccc1,40µM,?,-,0,0,0
CCC(=O)Nc1cc(C(F)(F)F)ccc1N1CCOCC1,0,-,?,0,0,0
COc1cc(-c2nc(Cc3c(F)cccc3Cl)no2)cc(OC)c1OC,0,?,11.7µM,0,0,0
CCOc1c(Br)cc(CNc2ccc(N3CCN(C(C)=O)CC3)cc2)cc1OC,0,?,0,0,0,0
Cc1ccc(C(=O)Nc2cccnc2)cc1S(=O)(=O)N1CCCC1,0,?,?,0,0,0
CSc1ncc(Cl)c(C(=O)Nc2ccccc2C)n1,0,?,-,0,0,?
O=C(Cc1cccc(C(F)(F)F)c1)N1CCN(CC(=O)N2CCCC2)CC1,0,?,13.1µM,0,0,0
CC(C)CC(C)c1cc(N)nc2nc3ccccc3n12 (stereo not drawn),0,12µM,10µM,0,0,?
COc1ccc(N2CCN(Cc3csc(C)c3-c3ccc(C)cc3)CC2)cc1,0,0,10µM,0,0,0
COc1ccc(-n2c(SCC(=O)NCc3ccco3)nc3sc4c(c3c2=O)CCN(C)C4)cc1,0,?,?,0,0,0
